Assay outcomes: PubChem, National Center for Advancing Translational Sciences (NCATS)
HP1b chromo inh: HTS for Inhibitors of HP1-beta Chromodomain Interactions with Methylated Histone Tails; 0.56% of 390,000 active; AID 540317, 2011; Potency, µM (series often up to 114 µM), for the others: at the top dose activity change, negative = inhibition, usual class: inhibitors; AlphaScreen HP1-beta / biotin-H3K9me3 peptide binding; Chromobox protein homolog 1 (Homo sapiens), P83916; further: nearly all actives have a fitted effect of over 70% in size
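HP1-beta protein (50 nM final) preincubated 30 min at room temperature with biotinylated H3(1-18)K9me3 peptide (50 nM) in PBS pH 7.4, 0.01% Tween-20, then compound added for 30 min. AlphaScreen streptavidin donor/nickel chelate acceptor beads (10 ug/mL final), 30 min dark, luminescence read.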
Sfp PPTase inh: qHTS Assay for Inhibitors of Bacillus subtilis Sfp phosphopantetheinyl transferase (PPTase); 4'-phosphopantetheinyl transferase ffp (Bacillus subtilis), Q9F4F7; Biochemical Sfp PPTase activity, qHTS; Potency, µM, without a hit: largest response in the series, negative = inhibition, most hits filed as inhibitors; 3.5% of 310,000 active; AID 1490, 2009;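 further: the enzyme is Sfp with the accession as filed and its product quenches rhodamine fluorescence; 0% = enzyme reaction without inhibitor and -100% = no enzyme wells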
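Compounds were incubated with enzyme (final 15 nM) for 15 min at room temperature before substrate addition started the reaction. Fluorescence at 525 nm excitation, 598 nm emission was recorded immediately and after 30 minutes.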
BAZ2B block: qHTS Assay for Inhibitors of BAZ2B. Bromodomain adjacent to zinc finger domain protein 2B (Homo sapiens), Q9UIF8. AlphaScreen BAZ2B-H3K14Ac peptide displacement. Potency, µM (highest dose often 114 µM), without a hit: at the top dose activity change, negative = inhibition, usual class: inhibitors. 4.4% of 360,000 active; further: on the % scale 0 is the no-effect control and ±100 the full control effect; nearly all actives have a fitted effect of over 60% in size
Target sequence (Q9UIF8 whole entry, looked up, the tested form may be a part): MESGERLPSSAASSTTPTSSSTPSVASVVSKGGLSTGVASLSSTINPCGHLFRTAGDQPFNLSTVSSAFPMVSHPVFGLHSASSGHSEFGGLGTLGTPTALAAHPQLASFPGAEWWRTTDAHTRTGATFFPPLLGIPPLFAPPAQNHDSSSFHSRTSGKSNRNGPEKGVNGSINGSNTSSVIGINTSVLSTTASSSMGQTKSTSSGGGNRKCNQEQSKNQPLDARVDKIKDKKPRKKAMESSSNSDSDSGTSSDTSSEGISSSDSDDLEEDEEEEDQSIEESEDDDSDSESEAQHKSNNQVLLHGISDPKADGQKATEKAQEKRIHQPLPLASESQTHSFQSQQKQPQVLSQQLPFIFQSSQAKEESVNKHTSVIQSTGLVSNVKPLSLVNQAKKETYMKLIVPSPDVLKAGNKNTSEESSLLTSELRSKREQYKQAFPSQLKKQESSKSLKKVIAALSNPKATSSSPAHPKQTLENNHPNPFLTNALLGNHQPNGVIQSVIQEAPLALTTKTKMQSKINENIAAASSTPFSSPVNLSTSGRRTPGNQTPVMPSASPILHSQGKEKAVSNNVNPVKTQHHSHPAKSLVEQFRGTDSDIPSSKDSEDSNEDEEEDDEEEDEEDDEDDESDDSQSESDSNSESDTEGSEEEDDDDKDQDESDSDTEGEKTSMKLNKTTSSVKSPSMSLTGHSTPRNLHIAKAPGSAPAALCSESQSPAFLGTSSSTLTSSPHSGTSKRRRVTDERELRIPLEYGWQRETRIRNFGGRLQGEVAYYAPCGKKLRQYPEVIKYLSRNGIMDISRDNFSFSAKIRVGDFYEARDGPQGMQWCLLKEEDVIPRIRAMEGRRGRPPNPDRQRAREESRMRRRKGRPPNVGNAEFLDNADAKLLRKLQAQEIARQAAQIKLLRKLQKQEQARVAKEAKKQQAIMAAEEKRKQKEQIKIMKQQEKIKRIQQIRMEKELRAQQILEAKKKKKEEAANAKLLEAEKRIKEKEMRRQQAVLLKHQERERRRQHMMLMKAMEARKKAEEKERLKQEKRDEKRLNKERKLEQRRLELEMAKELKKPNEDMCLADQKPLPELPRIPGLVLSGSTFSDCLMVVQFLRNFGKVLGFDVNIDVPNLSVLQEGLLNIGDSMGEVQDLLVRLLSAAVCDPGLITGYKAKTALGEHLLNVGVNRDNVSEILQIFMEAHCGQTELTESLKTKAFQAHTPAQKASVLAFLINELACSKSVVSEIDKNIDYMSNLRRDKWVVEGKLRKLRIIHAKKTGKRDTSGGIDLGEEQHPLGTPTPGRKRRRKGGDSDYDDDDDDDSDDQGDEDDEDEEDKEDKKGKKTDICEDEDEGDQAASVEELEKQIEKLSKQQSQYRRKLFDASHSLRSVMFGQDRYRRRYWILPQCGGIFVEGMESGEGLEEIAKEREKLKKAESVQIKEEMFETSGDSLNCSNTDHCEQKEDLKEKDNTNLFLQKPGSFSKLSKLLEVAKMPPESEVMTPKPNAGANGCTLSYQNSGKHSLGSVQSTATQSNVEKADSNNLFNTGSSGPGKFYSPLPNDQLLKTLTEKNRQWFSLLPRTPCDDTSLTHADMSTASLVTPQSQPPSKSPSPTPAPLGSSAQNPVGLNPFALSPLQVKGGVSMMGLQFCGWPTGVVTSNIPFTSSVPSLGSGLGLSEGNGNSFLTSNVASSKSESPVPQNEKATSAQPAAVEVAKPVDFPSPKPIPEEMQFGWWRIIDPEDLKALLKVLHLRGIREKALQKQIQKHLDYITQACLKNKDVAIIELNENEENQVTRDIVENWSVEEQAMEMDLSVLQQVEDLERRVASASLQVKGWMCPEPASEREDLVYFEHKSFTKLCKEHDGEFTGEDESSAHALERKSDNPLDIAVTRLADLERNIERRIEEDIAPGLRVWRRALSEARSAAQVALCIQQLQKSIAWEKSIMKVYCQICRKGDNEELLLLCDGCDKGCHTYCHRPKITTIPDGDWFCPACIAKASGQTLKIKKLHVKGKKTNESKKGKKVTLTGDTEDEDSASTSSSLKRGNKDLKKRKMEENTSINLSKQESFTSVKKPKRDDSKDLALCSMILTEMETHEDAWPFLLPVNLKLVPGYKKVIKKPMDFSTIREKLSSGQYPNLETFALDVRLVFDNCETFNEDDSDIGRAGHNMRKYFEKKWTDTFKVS
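Multi-concentration screen (max 110 uM) measuring displacement of acetylated histone H3 peptide from BAZ2B by AlphaScreen, using 50 nM protein, 50 nM peptide and 10 ug/mL streptavidin donor plus Ni-chelate acceptor beads.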
G9a block: qHTS Assay for Inhibitors of Histone Lysine Methyltransferase G9a; G9a H3K9 monomethylation, AlphaScreen, 2 h; AID 504332, 2011; Potency, µM (series often up to 102 µM), for the others: at the highest dose activity, negative = inhibition, usual class: inhibitors; 8.8% of 350,000 active; further: on the % scale 0 is the no-effect control and ±100 the full control effect; nearly all actives have a fitted effect of over 75% in size
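Step 1: enzyme (final 20 nM) with compound, 15 min RT. Step 2: substrate peptide 500 nM and SAM 20 uM, 2 h RT. Step 3: anti-H3K9me1 antibody and AlphaScreen beads, 10 min, then plate read.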
JMJD2A Tudor: qHTS Assay for Inhibitors of JMJD2A-Tudor Domain. Lysine-specific demethylase 4A (Homo sapiens), O75164. AlphaScreen JMJD2A-Tudor / H3K4me3 peptide binding. Potency, µM (titrated, usually from 114 µM), for the others: at the highest dose activity change, negative = inhibition, hits mostly inhibitors. 4.4% of 390,000 active; further: on the % scale 0 is the no-effect control and ±100 the full control effect; nearly all actives have a fitted effect of over 50% in size
L3MBTL1 block: qHTS Assay for the Inhibitors of L3MBTL1; AlphaScreen L3MBTL1–H3K9me1 peptide binding; 0.66% of 230,000 active; AID 485360, 2010; Lethal(3)malignant brain tumor-like protein 1 (Homo sapiens), Q9Y468; Potency, µM (doses to about 57.1 µM), without a hit: at the top dose activity, negative = inhibition, most hits filed as inhibitors; further: on the % scale 0 is the no-effect control and ±100 the full control effect; nearly all actives have a fitted effect of over 60% in size
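L3MBTL1 50 nM + b-AHA-H3(1-15)K9me1 75 nM, 30 min RT; compound added, 30 min RT; streptavidin donor/Ni-chelate acceptor beads 10 ug/mL each final, 30 min RT dark; AlphaScreen read.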
* marks the source's active call; other numbers are inactive results; ! = a repeat was not active; [ ] = dose if it differs, or a comment. A selection: hits, their analogues and other compounds. The true share with any hit is near 12%. The call rests on the fitted dose curve; in most records, active means well fitted curve in the direction sought with a large enough effect; inconclusive means small, poorly fitted or top-dose-only effect, or another doubt; inactive means no such curve, though single readings can be large; an effect the other way counts as inactive or inconclusive. Potency means the concentration at half of the fitted maximal effect.

COc1cc2nc3c(c([Si](C)(C)C(C)(C)C)c2cc1OC)Cn1c-3cccc1=O was read as Sfp PPTase inh 79µM*.
O=C(Nc1ccc(N2CCOCC2)c(S(=O)(=O)Nc2ccc(Cl)cc2)c1)c1cnccn1 was read as HP1b chromo inh inconclusive, Sfp PPTase inh 5.6µM*, BAZ2B block inconclusive, JMJD2A Tudor -31% and L3MBTL1 block -9%.
CCCS(=O)(=O)N1CC(=O)N(c2ccccc2F)C(C)(C(=O)NC2CCCCCC2)C1 (configuration not stated) was read as HP1b chromo inh 37%, BAZ2B block 0%, G9a block 2%[59 µM] and JMJD2A Tudor -1%.
`CCN(CC)c1ccc(NC(=O)CSc2nnc(C)c(=O)[nH]2)cc1` gave HP1b chromo inh -15%, BAZ2B block -31%, G9a block inconclusive and JMJD2A Tudor inconclusive.
CC(=O)c1ccc(N2CCN(C(=S)NCc3ccco3)CC2)cc1 was read as HP1b chromo inh 3%, Sfp PPTase inh 5%, BAZ2B block -30%, G9a block 56µM*, JMJD2A Tudor -4% and L3MBTL1 block -5%.
For CC(C)CCC(C(=O)O)C(C)CC(=O)NNC(=O)c1ccco1 (configuration not stated) the results were HP1b chromo inh 31%, Sfp PPTase inh 11%, BAZ2B block -5%, G9a block -12%[12.7 µM], JMJD2A Tudor 2% and L3MBTL1 block 28µM*!.
For CSc1nc(N)c2ncn([C@@H]3O[C@H](COP(=O)(O)OP(=O)(O)O)C(O)[C@H]3O)c2n1 (some centres not stated) the results were G9a block 9.5µM*.
Cc1ccc(-c2nn(-c3ccc(F)cc3)cc2C(=O)N(C)CC(=O)Nc2ccc(N3CCOCC3)cc2)cc1 was read as HP1b chromo inh 10%, BAZ2B block -5%, G9a block 40µM*, JMJD2A Tudor -6% and L3MBTL1 block -6%.
`FC(F)(F)c1ccnc(NCc2ccc(Cl)cc2)n1` gave HP1b chromo inh 113%, Sfp PPTase inh 11%, BAZ2B block 61%, G9a block 83% and JMJD2A Tudor 63%.
COc1cccc(CN(C)C(=O)c2cc(-c3ccc(F)cc3)nc3ccccc23)c1 was read as HP1b chromo inh 51%, Sfp PPTase inh 22µM*, BAZ2B block inconclusive, G9a block inconclusive and JMJD2A Tudor 10%.
`O=C(NC(=S)NCc1ccc2c(c1)OCO2)c1ccccc1` gave HP1b chromo inh -10%, Sfp PPTase inh -6%, BAZ2B block inconclusive, G9a block inconclusive, JMJD2A Tudor -29% and L3MBTL1 block -12%.
COC(=O)CCNC(=O)N1CCN(c2nnc(C)c3c(C)n(-c4ccccc4)nc23)CC1 was read as HP1b chromo inh 11%, BAZ2B block -11%, G9a block 9%[59 µM] and JMJD2A Tudor -9%.
Screening COc1ccccc1OC1=NS(=O)(=O)c2ccccc21 returned HP1b chromo inh 57%, Sfp PPTase inh 12%, BAZ2B block inconclusive, G9a block 45µM*, JMJD2A Tudor -3%[11.4 µM] and L3MBTL1 block 9%.
COc1ccc(C(=O)C(CCC(CNC(C)(C)C)C(=O)c2ccc(OC)cc2)CNC(C)(C)C)cc1 (configuration not stated) was read as HP1b chromo inh 24%, Sfp PPTase inh 7%, BAZ2B block -1%, G9a block -28%, JMJD2A Tudor -13% and L3MBTL1 block 3%.
For CC(C)C(=O)Nc1ccc(C(=O)N/N=C/c2cc(Br)cc(Br)c2O)cc1 the results were HP1b chromo inh 9%, Sfp PPTase inh -5%, BAZ2B block 7.9µM*, JMJD2A Tudor inconclusive and L3MBTL1 block -6%.
Cc1ccsc1/C=N/n1c(-c2cccnc2)n[nH]c1=S was read as HP1b chromo inh -5%, Sfp PPTase inh -1%, BAZ2B block -29%, G9a block inconclusive, JMJD2A Tudor 4.5µM* and L3MBTL1 block 2%.
`Cc1ccsc1/C=C1/SC(=O)N(CC(=O)N2CCOCC2)C1=O` gave HP1b chromo inh 38%, Sfp PPTase inh 3%, BAZ2B block -24%, G9a block 13%, JMJD2A Tudor -2% and L3MBTL1 block -9%.
For Cc1nn(C)c2c1c(C(F)(F)F)cc(=O)n2CC(=O)NCc1ccccc1Cl the results were HP1b chromo inh 26%, BAZ2B block 3%, G9a block 9%[59 µM] and JMJD2A Tudor 5%.
For C=C(C)C(=O)Nc1cccc(C2=NOC3(C2)C[C@@H](C(N)=O)N(C(=O)c2ccc(OC)cc2)C3)c1 (some centres not stated) the results were HP1b chromo inh 3.2µM*, Sfp PPTase inh 13%, BAZ2B block 1.8µM*, G9a block inconclusive and JMJD2A Tudor 2.8µM*.
For O=S(=O)(NCc1ccc(F)cc1)c1ccc2[nH]c3c(c2c1)CCCCC3 the results were HP1b chromo inh inconclusive, BAZ2B block -26%[57.1 µM], G9a block 8.9µM* and JMJD2A Tudor 45µM*.
Screening O=C1C(Nc2ccc(O)cc2)=C/C(=N/S(=O)(=O)c2cccs2)c2ccccc21 returned HP1b chromo inh inconclusive, Sfp PPTase inh -4%, BAZ2B block 7.9µM*, G9a block 11µM*, JMJD2A Tudor 20µM* and L3MBTL1 block 13µM*.
`CCC(CC)C(=O)NCc1ccc2c(c1)cc(C)n2C` gave HP1b chromo inh 42%, Sfp PPTase inh 14%, BAZ2B block -26%, G9a block 7%[12.7 µM], JMJD2A Tudor -19% and L3MBTL1 block -4%.
`CCOC(=O)C1=C(CC)OC(N)=C(C#N)C1c1ccc(OC)cc1OC` (configuration not stated) gave HP1b chromo inh 33%, Sfp PPTase inh 11%, BAZ2B block -4%, G9a block -12%[59 µM], JMJD2A Tudor -18% and L3MBTL1 block 26%.
`CCc1nnc(NC(=O)c2cc(-c3ccccn3)nc3ccccc23)s1` gave HP1b chromo inh 26%, Sfp PPTase inh -4%, BAZ2B block inconclusive, G9a block inconclusive, JMJD2A Tudor -14% and L3MBTL1 block -18%.
`CC(C)Sc1oc(-c2ccco2)nc1S(=O)(=O)c1ccc(F)cc1` gave HP1b chromo inh 21%, Sfp PPTase inh inconclusive, BAZ2B block -20%, G9a block 10µM*, JMJD2A Tudor inconclusive and L3MBTL1 block -20%.
COc1cccc(NC(=O)c2oc3ccccc3c2NC(=O)COc2ccccc2C)c1 was read as HP1b chromo inh 31%, BAZ2B block -2%, G9a block -48%[59 µM] and JMJD2A Tudor -15%.
